The values that follow come from PubChem BioAssay (NCATS).

Where “and” joins values, the source holds several entries; their conditions need not be identical. Identical values can stand only once. Calls of active or inactive are those of the source. Calls come from the whole dose curve; as a rule, active = well fitted activation curve with a large enough effect; inconclusive = small, poorly fitted or top-dose-only effect; inactive = flat fitted curve, though single readings scatter.

The assay in a line: Cellular Toxicity (caspase-3) N2a (AID 665).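 Note: compound exposure lasted 16 h at 37 °C before readout.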 Particulars: N2a cells, luminescence, normalized: DMSO 0%, 10 µM staurosporine 100%; at 92.2 µM (top of the series). An excerpt:
NIH Chemical Genomics Center [NCGC]
NIH Molecular Libraries Screening Centers Network [MLSCN]
National Institutes of Environmental Health Sciences [NIEHS]
National Toxicology Program [NTP]
We have developed a 1536-well cell-based assay for quantitative high throughput screening (qHTS) against a number of cell lines to determine in vitro caspase 3/7 activity of small molecules. This particular assay uses the N2a cell line which is derived from mouse neuroblastoma.
NCGC Assay Protocol Summary:
The Caspase-Glo 3/7 assay (Promega) is a homogeneous method to measure caspase-3 and caspase-7 activities in cultured cells. The quantitation of caspase 3/7 activity is based on the cleavage of a peptide-aminoluciferin substrate. After caspase cleaves the substrate the free aminoluciferin is liberated and serves as the substrate of luciferase, which generates the light. The luminescent signal is proportional to the amount of caspase 3/7 activity present.
Using the Caspase-Glo 3/7 assay, the amount of caspase 3/7 activity was measured in the N2a cells with complete culture medium following compound treatment for 16 hours. The assay was performed in opaque white 1536-well plates. In the screen, staurosporine and doxorubicin were used as positive controls. Library compounds were measured for their ability to cause the activation of caspase 3/7 in the cell line, as reflected by an increase in luminescence signal, in a concentration-dependent manner. Data were normalized to the controls for basal activity (DMSO only) and 100% stimulation (10 uM staurosporine). AC50 values were determined from concentration-response data modeled with the standard Hill equation.
qHTS protocol for caspase 3/7 assay in mouse N2a cell line
[Step] [Parameter] [Value] [Description]
1. Reagent; 5 uL; 1500 mouse N2a cells/well
2. Time; 5 hr; 37 °C incubation
4. Controls; 23 nL; doxorubicin 7 pM to 100 uM & staurosporine 1.4 pM to 20 uM
5. Time; 16 hr; 37 °C incubation
6. Reagent; 5 uL; Caspase-Glo 3/7 reagent
7. Time; 1 hr; Room Temperature
8. Detection; Luminescence; Viewlux plate reader
Keywords: caspase 3/7, apoptosis, mouse N2a cell line, luminescence, NTPHTS, NTPHTS_NCGC, NIEHS, EPA, DSSTox, MLSMR, MLSCN, NIH Roadmap, qHTS, NCGC
With `CCC[CH2][Sn]([Cl])([Cl])[Cl]`, the caspase-3 activation was 0.958% (inactive).
Next, `c1ccc(N=Nc2ccccc2)cc1`: -2.4% (inactive); `CCOCN(C(=O)CCl)c1c(C)cccc1CC`: -0.109% (inactive); `C/C=C/c1ccc2c(c1)OCO2`: 0.0142% (inactive).
The same measure for `Cc1ccc(O)c(C)c1`: 3.54% (inactive).
Next, `O=[N+]([O-])c1ccc(Cl)c(Cl)c1`: -2.95% (inactive).
`C[N+](C)(C)Cc1ccccc1`: the caspase-3 activation was -0.692% (inactive).
The same measure for `O=C(Cl)/C=C/C(=O)Cl`: -4.67% (inactive).
Next, `C=CCc1ccc(OC)cc1`: 0.258% (inactive); `CN=C=S`: 2.61% (inactive); `NC(=S)Nc1ccccc1`: -3.2% (inactive) and -1.82% (inactive).
Next, `CC(C)(OO)c1ccccc1`: -2.62% (inactive); `CCCC(=O)Cl`: 4.05% (inactive).
As to `O=C(Cl)C(Cl)(Cl)Cl`, the caspase-3 activation is 0.525% (inactive).
`CCCCCCCCCc1ccc(O)cc1`: the caspase-3 activation was 98.6% (active).
With `Nc1ccccc1Cl`, the caspase-3 activation is 1.48% (inactive).
Next, `ClC(Cl)=C(c1ccc(Cl)cc1)c1ccc(Cl)cc1`: 2.33% (inactive) and 2.48% (inactive); `Clc1cc(Cl)c(-c2cc(Cl)c(Cl)cc2Cl)cc1Cl`: -0.702% (inactive).
As for `CCN(CC)c1ccccc1`, the caspase-3 activation is -1.42% (inactive).
The same measure for `O=[N+]([O-])c1cccc2ccccc12`: -0.0738% (inactive); for `COP(=S)(OC)Oc1ccc([N+](=O)[O-])cc1`: -2.62% (inactive).
As to `ClC1=C(Cl)C2(Cl)C3C(Cl)C=CC3C1(Cl)C2(Cl)Cl` (stereo not given), the caspase-3 activation is -3.13% (inactive).
The same measure for `CNC(=O)O/N=C/C(C)(C)SC`: -2.85% (inactive); for `C=C(Cl)Cl`: 1.75% (inactive); for `ClC1=C(Cl)C2(Cl)C3C4CC(C5OC45)C3C1(Cl)C2(Cl)Cl` (stereo not given): -1.24% (inactive).
For `CCOP(=S)(OCC)SCSC(C)(C)C`, the caspase-3 activation is -3.31% (inactive).
The same measure for `Cc1cccc([N+](=O)[O-])c1`: 2.99% (inactive).
`CCNc1nc(Cl)nc(NC(C)C)n1`: the caspase-3 activation is -0.492% (inactive).
Consider `Cc1ccc([N+](=O)[O-])cc1C`, for which the caspase-3 activation was -3.15% (inactive).
Next, `C=CC(C)=O`: 0.266% (inactive); `CCCCOC(=O)c1ccccc1C(=O)OCCCC`: -1.36% (inactive).
Next, `C=CC1CC=CCC1` (stereo not given): -0.281% (inactive); `O=C(O)COc1ccc(Cl)cc1Cl`: -2.05% (inactive) and -1.8% (inactive); `c1nc[nH]n1`: -1.83% (inactive).
Next, `CC(=O)[O-].CC(=O)[O-].O.O.O.[Pb+2]`: 0.731% (inactive) and -2.95% (inactive); `c1ccc(OP(Oc2ccccc2)Oc2ccccc2)cc1`: 0.755% (inactive).
Regarding `ClC1=C(Cl)C2(Cl)C3C4C=CC(C4)C3C1(Cl)C2(Cl)Cl` (stereo not given), the caspase-3 activation was 2.47% (inactive).
The same measure for `O=C1C(Cl)=C(Cl)C(=O)C(Cl)=C1Cl`: -13.5% (inactive); for `CCOc1ccc(N)cc1`: 6.79% (inactive).
Consider `O=NN(CCO)CCO`, for which the caspase-3 activation is -1.3% (inactive).
